The panel holds about 83,000 compounds, 20% with a hit somewhere; the sample as a whole holds those more often.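 Compound tested at a single concentration for 48 hours in 96-well plates; a percent growth value below 10 was scored as active.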 Values without a mark were called inactive. Active and inactive are the calls of the source.
What was measured:
Assay in all cases: NCI-60 one-dose screen, 48 h (100 = growth as untreated, 0 = no growth, -100 = all killed)
Settings in all cases: 10 µM unless noted
RPMI-8226 leukemia = test system: RPMI-8226 leukemia
OVCAR-8 ovarian = test system: OVCAR-8 ovarian
OVCAR-5 ovarian = test system: OVCAR-5 ovarian
OVCAR-4 ovarian = test system: OVCAR-4 ovarian
SK-OV-3 ovarian = test system: SK-OV-3 ovarian
IGROV1 ovarian = test system: IGROV1 ovarian
OVCAR-3 ovarian = test system: OVCAR-3 ovarian
HS 578T breast = test system: HS 578T breast
NCI/ADR-RES ovarian = test system: NCI/ADR-RES ovarian
MCF7 breast = test system: MCF7 breast
HCT-116 colon = test system: HCT-116 colon
HCC-2998 colon = test system: HCC-2998 colon
KM12 colon = test system: KM12 colon
T-47D breast = test system: T-47D breast
BT-549 breast = test system: BT-549 breast
SW-620 colon = test system: SW-620 colon
MDA-MB-435 melanoma = test system: MDA-MB-435 melanoma

SMILES	growth (RPMI-8226 leukemia)	growth (OVCAR-8 ovarian) [%]	growth (OVCAR-5 ovarian)	growth (OVCAR-4 ovarian) [%]	growth (SK-OV-3 ovarian)	growth (IGROV1 ovarian)	growth (OVCAR-3 ovarian)	growth (HS 578T breast)	growth (NCI/ADR-RES ovarian)	growth (MCF7 breast)	growth (HCT-116 colon)	growth (HCC-2998 colon) [%]	growth (KM12 colon)	growth (T-47D breast)	growth (BT-549 breast)	growth (SW-620 colon) [%]	growth (MDA-MB-435 melanoma)
COc1cc(CCn2nnc3c(Nc4ccc(N5CCOCC5)cc4)ncnc32)cc(OC)c1	72.8%	109	95.3%	91.1	112%	110%	92.8%	91.2%	86.3%	102%	101%	99.7	81.6%	–	–	–	–
CCO/C=N/NC(=O)c1ccncc1	108%	108	103%	109	109%	108%	106%	105%	111%	101%	105%	113	106%	106%	114%	104	–
NC(=O)NNC(=O)c1ccccc1	103%	110	109%	108	123%	–	111%	108%	103%	100%	99.7%	107	103%	111%	107%	108	105%
COc1ccc(C2SCC(=O)N2NC(=O)c2ccc(NC(=O)c3ccccn3)cc2)cc1OC (centres undefined)	96.3%	98	100%	100	102%	101%	–	102%	105%	104%	100%	104	95.8%	97.8%	102%	104	104%
O=S=Nc1ccc([N+](=O)[O-])cc1	102%	104	87.2%	101	103%	103%	–	95%	99.4%	95.7%	94%	93.5	81.6%	76.2%	–	93.4	95.5%
Cn1c(=O)c2c(nc3n2CCN(CCc2ccc(OCCN4CCOCC4)cc2)C3)n(C)c1=O	100%	109	103%	95.5	118%	108%	110%	106%	112%	95.7%	109%	122	103%	93.6%	–	105	105%
COc1ccc(/C(=N\O)c2cc(OC)c(OC)c(OC)c2)c(OC)c1N	24.2%	18	47.8%	42.9	43%	46.1%	–	7.51% (active)	18.2%	15.6%	7.66% (active)	35.7	11.7%	45.1%	2.29% (active)	23.4	-66.3% (active)
O=C(CCC(=O)OC1CCCC1)OC1CCCC1	95.1%	91.6	98.7%	107	110%	110%	102%	–	105%	95.2%	109%	101	102%	94.1%	99.9%	103	100%
CCOC(=O)c1cc(/C(=N\O)c2cc(OC)c(OC)c(OC)c2)n2cc(C)cc(C)c12	17.6%	41.8	64.3%	20.7	37.8%	57.5%	-8.99% (active)	11.4%	22.6%	13.6%	-6.14% (active)	67.5	20.7%	26.9%	28.6%	–	-22.7% (active)
CCCCNc1nnc(-c2cc(-c3cc4ccccc4o3)nn2-c2ccccc2)o1	77.9%	88	105%	86.7	99.4%	63.9%	–	93.1%	87.5%	73.8%	89.4%	–	103%	76.7%	96.7%	103	101%
COc1ccc(/C=C/c2nc(N3CCOCC3)c3cc(F)c(F)cc3n2)cc1OC	12.2%	32.9	76%	30.6	71.8%	53.4%	–	70.1%	22.8%	15.9%	38.7%	38.2	28.1%	6.31% (active)	33.4%	55.5	15.8%
CCN(Cc1ccc(CN(CC)C(=O)C(Br)Br)cc1)C(=O)C(Br)Br	14.2%	20.4	71.1%	32.1	79.8%	46.4%	8.57% (active)	38.1%	39.7%	24.4%	-21% (active)	18.8	4.49% (active)	27.9%	36%	21.6	–
O=S(=O)(NCCCNc1cc(-c2cn(-c3ccccc3)nc2-c2cccc(O)c2)ccn1)c1cccc(F)c1	32%	39.8	68.3%	50.2	72%	53.8%	–	41.7%	49.3%	31.2%	32.1%	10.3	28.2%	15.6%	44.7%	29.5	49.3%
N#CC1=C(N)OC2=C(C(=O)CCC2)C1c1ccco1 (centres undefined)	100%	103	104%	106	98.2%	107%	113%	115%	103%	95.5%	103%	104	110%	92.6%	–	110	98.9%
CC(C(=O)n1cc(-c2ccccc2)c(-c2ccccc2)c1)c1ccccc1 (centres undefined)	98.2%	99.2	106%	107	105%	111%	118%	115%	106%	100%	99.8%	104	105%	93.4%	117%	111	–
C=CC(=O)N[C@H](/C=C/C(=O)OCC)Cc1ccc(-c2cc(Cl)cc(Cl)c2)cc1	73.8%	76.6	95.5%	83.6	94.6%	93%	–	94.8%	81.8%	82.8%	72.1%	94.6	89.8%	57.7%	84.6%	91.7	96.1%
COc1ccc(/C=C/C(=O)c2ccc(NC(=O)CN3CCN(c4cc5c(cc4F)c(=O)c(C(=O)O)cn5C4CC4)CC3)cc2)cc1	92.6%	99	105%	101	114%	115%	–	94.8%	107%	91.9%	25.1%	100	106%	98.7%	92.6%	113	98.6%
COc1ccc(C(=O)/C=C/c2ccc(/C=C/c3cc(OC)c(OC)c(OC)c3)cc2)cc1	-0.626% (active)	28.4	117%	65.7	102%	6.66% (active)	41.4%	–	50%	30.6%	17.5%	94.1	29.2%	43.4%	41.6%	39.3	41%
O=C(Nc1cc(C(F)(F)F)cc(C(F)(F)F)c1)Nc1ccc(OCc2nnc(-c3ccc(Cl)cc3)o2)c(F)c1	3.52% (active)	10.6	-5.15% (active)	24	5.55% (active)	32.7%	16%	28.1%	4.95% (active)	6.03% (active)	7.81% (active)	20.3	13.7%	13.2%	22.8%	–	9.18% (active)

Reference: PubChem BioAssay (NCI)
